High-throughput results from PubChem.
TDP1 cell CPT: DT40-hTDP1 cell growth loss with CPT. chicken DT40 Tdp1-/-;hTDP1 cells + 20 nM CPT, ATP luminescence, 48 h. Potency, µM (top dose mostly 46.2 µM), without a hit: at the top dose activity change, negative = growth inhibition, hits mostly inhibitors. hit rate 12% among 420,000; also: potency is read from the fitted curve at half-maximal effect; nearly all actives have a fitted effect of over 55% in size
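Cell growth measured by CellTiter-Glo luminescence after a minimum 48 h, 37 C compound exposure with 20 nM CPT in Tdp1-knockout DT40 cells stably expressing hTDP1, seeded 400/well; qHTS titration format.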
HT1080 IDH1KD tx: kills HT-1080 cells with IDH1 knockdown; Potency, µM (highest dose often 46.1 µM), for inactives: at the top dose activity, negative = toxicity, hits mostly cytotoxic; hit rate 2% among 360,000; AID 686971; HT-1080 IDH1 knockdown viability, ATP luminescence, 48 h;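 also: potency is read from the fitted curve at half-maximal effect; 0% = DMSO wells and -100% = cell-free medium wells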
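Knockdown cells (IDH1KD HT-1080) received compounds 2 h after plating at 750 cells/well and were kept 48 h at 37 °C in 5% FBS RPMI. A CellTiter-Glo luminescence read gave % activity for curve fitting.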
IL1B secr inh: inhibitors of inflammasome signaling (IL-1 beta secretion); activity change, % at 57.5 µM; THP-1 LPS/ATP IL-1B secretion, AlphaLISA, 16 h; hits give low values; hit rate 4.7% among 360,000; in the data active = activity change below about -50%; inconclusive = mostly about -30% to -49%
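Secreted IL-1B measured by AlphaLISA bead assay after 16 h compound exposure of THP-1 cells; compounds (final up to 57.5 uM) added 1 h before LPS (250 ng/mL) and ATP (1.25 mM) stimulation; lower signal means less secretion.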
HT1080-NT tox: kills 2HG-producing HT-1080-NT fibrosarcoma cells; HT-1080-NT fibrosarcoma viability, CellTiter-Glo ATP luminescence, 48 h; Potency, µM (top dose mostly 46.1 µM), without a hit: at the top dose activity, negative = less viability, usual class: cytotoxic; hit rate 1.6% among 360,000;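 also: NT is the 2HG producing partner of a matched IDH1 knockdown line; potency is read from the fitted curve at half-maximal effect; 0% = DMSO-treated cells and -100% = media-only wells without cells; nearly all actives have a fitted effect of over 55% in size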
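HT-1080-NT; 750 cells/well; 5% FBS RPMI; 48 h compound, 37 degrees C; CellTiter-Glo luminescence; curve fitting and curve-class assignment.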
TDP1 cell noCPT: qHTS for Inhibitors of human tyrosyl-DNA phosphodiesterase 1 (TDP1): qHTS in cells in absence of CPT. DT40 Tdp1-/- hTDP1 cells, no CPT, ATP luminescence, 48 h. Potency, µM (series often up to 46.2 µM), for the others: top-dose activity change, negative = growth inhibition, usual class: inhibitors. hit rate 15% among 420,000; also: potency is read from the fitted curve at half-maximal effect; nearly all actives have a fitted effect of over 55% in size
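Readout: luminescence from CellTiter-Glo after 30 min in the dark at RT. Cells: DT40 Tdp1-/- with stable hTDP1, 400/well. Exposure: compounds alone, ≥48 hr, 37 °C.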
The depositor's hits bear a star; ? = inconclusive; nt = no result shown; ! = not confirmed by another sample; [ ] = another dose, or the depositor's remark. The list is not random: actives were taken first. Their share in the collection is about 19%. Unless noted, calls follow the shape of the dose curve; as a rule, active = well fitted curve in the direction sought with a large enough effect; inconclusive = small, poorly fitted or top-dose-only effect, or another doubt; inactive = no such curve, though single readings can be large; an effect the other way counts as inactive or inconclusive. Unless noted, % is scaled to controls: 0 for no effect and ±100 for the full control effect.

SMILES	TDP1 cell CPT	HT1080 IDH1KD tx	IL1B secr inh	HT1080-NT tox	TDP1 cell noCPT
C=C(C)COc1ccc(-c2[nH]ncc2-c2ccc(OC)c(OC)c2)c(O)c1	1.5µM*	4.6µM*	-19	7.3µM*	1.6µM*
NS(=O)(=O)c1cccc(NC(=O)COC(=O)/C(=C/c2cccs2)c2cccs2)c1	?	2%	-93*	-1%	23µM*
O=C(N[C@@H]1CCC(=O)N(CC[C@H](Oc2ccccc2)c2ccccc2)CC1)OCc1ccccc1	15µM*	-2%	-26	-23%	?
C[C@@H]1[C@H](O)C[C@@]23COC(=O)C2=CCCC3[C@@]1(C)CCC1COC(=O)C1 (some centres undefined)	12%	2%	14	?	9%
O=C(CCSc1ccccn1)c1ccccc1	2.3µM*	?	?	5%	2.6µM*
COc1ccc(-c2noc(CCC(=O)N3CCN(c4cc(C)ccc4C)CC3)n2)cc1	?	-14%	13	-20%	?
O=S(=O)(NCCOC12CC3CC(CC(C3)C1)C2)c1cccc2nsnc12	18µM*	-20%	-9	-13%	15µM*
CCc1cccc(NC(=O)CN(c2ccc(OC)cc2)S(=O)(=O)c2c(C)n[nH]c2C)c1	-26%	-12%	0	-2%	-20%
O=CC1=C(N2CCOCC2)/C(=C/c2ccc(Cl)cc2)CC1	?	-5%	-19	-1%	21µM*
CC1(C)CC(=O)C=C(c2ccc(COC(=O)Cc3ccccc3)cc2)C1=O	-13%	8%	29	6%	-16%
O=C(Nc1ccc(Oc2ccccc2)cc1)c1csc([C@H]2C[C@H](O)[C@@H](CO)O2)n1	16µM*	?	46	?	10µM*
COc1cccc(NC(=O)c2ccc(NC(=O)C3CC(=O)OC34CCCCC4)cc2)c1 (centres undefined)	18µM*	1%	0	5%	?
CCOC(=O)N1CCN(C(=O)COc2cccc3c2CCN(Cc2ccccc2C)C3=O)CC1	?	-6%	-13	-7%	?
COc1ccc(OC)c(C(=O)c2oc3ccccc3c2NC(C)=O)c1	23µM*	-28%	-8	-19%	16µM*
C=C(C)Cn1c(SCC#N)nc2ccccc2c1=O	-5%	-4%	-3	-4%	-20%
Cc1cccc(Nc2c(-c3cccs3)nc3nc(C)cc(C)n23)c1	26µM*	nt	nt	nt	?
Cc1ccc(C(=O)N[C@H](C(=O)NC2CCCCC2)C(C)C)cc1	-26%	4%	2	0%	-23%
CCOC(=O)C[C@H]1c2ccc(C(F)(F)F)cc2S(=O)(=O)N1C(C)(C)C	11µM*!	-5%	20	-1%	?
COc1cc(C2C(C#N)=C(N)Oc3c2ccc2ccccc32)ccc1OCC(=O)Nc1ccc(C)cc1 (centres undefined)	?	-17%	-7	-16%	?
COc1ccc2[nH]cc(CCNS(=O)(=O)c3ccccc3)c2c1	-1%	-12%	-9	-3%	?
C=CCN(CC=C)CCOc1ccc2ccccc2c1	3%	-20%	-4	-17%	?
COc1ccc(-c2oc3ccc(-c4cc(OC)c(OC)c(OC)c4)cc3c2-c2ccc(OC)cc2)cc1	?	-4%	-1	22%	?
CCCn1c(NCc2ccco2)nc2c1c(=O)n(C)c(=O)n2C	?	1%[9.24 µM]	-9	-1%	13µM*
CC(C)CC(CO)N1CCN(C(=O)c2ccc(Cl)cc2)CCC1=O (centres undefined)	7%	12%	3	20%	1%
CCc1ccc(NC(=S)NC2CCN(Cc3ccccc3)CC2)cc1	7.3µM*	-19%	0	-27%	12µM*
